Results as given in PubChem BioAssay AID1259421 (Broad Institute, 2018).
Values joined by “and” are separate entries in the source; they are usually repeats but may differ in a detail not shown here. Equal values may be shown once. Among all 6,400 compounds or so, about 610 (9.5%) were called active. Cut-off read from the data, not from the text of the source: active = activity change below about -70%; inconclusive = no clear call, values can overlap the other calls; inactive = above that. What follows is part of a selection rich in actives, with near analogues and random picks from the rest. More than one record can exist for a structure, and the calls need not agree.

Assay: Toxoplasma gondii ME49Luc growth in HeLa cells, luciferase, no IFN-y, primary screen (AID 1259421)
Settings: T. gondii ME49Luc in HeLa, 72 h, stronger effect = lower value, concentration not given here

Structure (SMILES) | activity change, negative = inhibition
Cc1oc(=O)oc1CN1CCN(c2cc3c(cc2F)c(=O)c(C(=O)O)c2n3C(C)S2)CC1 (configuration not stated) | 19.8% (inactive)
C[C@H]1COc2c(C3(N)CC3)c(F)cc3c(=O)c(C(=O)O)cn1c23 | 14.1% (inactive)
COC(=O)C1=C(C)NC(C)=C(C(=O)OCCCN2CCC(c3ccccc3)(c3ccccc3)CC2)[C@H]1c1cccc([N+](=O)[O-])c1 | -68.2% (inactive) and -79.8% (active)
COc1ccc(-c2cc(=O)c3c(O)cc(O[C@@H]4O[C@H](CO[C@H]5O[C@H](C)[C@@H](O)[C@H](O)[C@@H]5O)[C@@H](O)[C@H](O)[C@H]4O)cc3o2)cc1O | 14.7% (inactive)
O=C(N[C@H]1CCN(C(=O)c2cc(C(F)(F)F)cc(C(F)(F)F)c2)[C@H](Cc2ccc(Cl)cc2)C1)c1ccnc2ccccc12 | 25.3% (inactive)
O=C(CCCS)NC1CCN(C(=O)COc2ccc(Cl)cc2Cl)CC1 | -3% (inactive)
O=c1c(-c2cc(O)c(O)c(O)c2)coc2cc(O)c(O)c(O)c12 | 8.75% (inactive)
Cn1ccc2cc3c(cc21)CCN3C(=O)Nc1cccnc1 | 104% (inactive) and 4.22% (inactive)
CCCn1c(=O)c2[nH]c(C34CC5CC(CC3C5)C4)nc2n(CCC)c1=O | -9.56% (inactive)
OC[C@@H](O)[C@@H](O[C@@H]1O[C@H](CO)[C@H](O)[C@H](O)[C@H]1O)[C@H](O)[C@@H](O)CO | 24% (inactive)
c1ccc(CNc2ncnc3ccccc23)cc1 | -3.07% (inactive)
C#C[C@]1(O)CC[C@H]2[C@@H]3CCc4cc(O)ccc4[C@H]3CC[C@@]21C | -81.1% (active)
COc1cc2ncnc(Nc3cccc(Cl)c3)c2cc1OC | -46.3% (inactive)
Cc1[nH]c(/C=C2\C(=O)Nc3ccc(S(=O)(=O)N(C)c4cccc(Cl)c4)cc32)c(C)c1C(=O)N1CCN(C)CC1 | -35.8% (inactive)
CCC[C@H](NC(=O)[C@@H]1[C@H]2CCC[C@H]2CN1C(=O)[C@@H](NC(=O)[C@@H](NC(=O)c1cnccn1)C1CCCCC1)C(C)(C)C)C(=O)C(=O)NC1CC1 | -72.4% (active)
Oc1ccc2c(c1)OCC1(O)Cc3cc(O)c(O)cc3C21 (configuration not stated) | -0.693% (inactive)
CN(C)CC(=O)Nc1ccc2[nH]c(=O)c3ccccc3c2c1 | -4.97% (inactive)
COc1ccc(-c2cc(=O)c3c(OC)c(OC)c(OC)c(OC)c3o2)cc1OC | 14.2% (inactive)
O=C(N[C@@H]1CC[C@@H](c2cccc(F)c2F)CN(CC(F)(F)F)C1=O)N1CCC(n2c(=O)[nH]c3ncccc32)CC1 | 5.74% (inactive)
COc1c(-c2coc3cc4c(cc3c2=O)CC(OC(C)=O)C(C)(C)O4)ccc2c1C=CC(C)(C)O2 (configuration not stated) | -72.4% (active)
COc1ccc(CCO[C@@H]2CCCC[C@H]2N2CC[C@@H](O)C2)cc1OC | 23% (inactive)

Structure (SMILES) | activity change, negative = inhibition
Nc1ncnc2c1ncn2[C@@H]1O[C@H](C[C@@H](N)CC[C@H](N)C(=O)O)[C@@H](O)[C@H]1O | -5.35% (inactive)
CCCCCCCCCc1ccc(OCCOCCOCCOCCOCCOCCOCCOCCOCCO)cc1 | -73.3% (active)
N[C@](CC1c2ccccc2Oc2ccccc21)(C(=O)O)[C@H]1C[C@@H]1C(=O)O | 6.02% (inactive)
O=C(NC1CCN(CCCCC2(C(=O)NCC(F)(F)F)c3ccccc3-c3ccccc32)CC1)c1ccccc1-c1ccc(C(F)(F)F)cc1 | -89% (active)
OC[C@H]1O[C@H](O[C@H]2O[C@H](CO)[C@@H](O)[C@H](O)[C@H]2O)[C@H](O)[C@@H](O)[C@@H]1O | 7.53% (inactive)
CCn1c(N)c(C(=O)NC)c(=O)c2ccc(C#C[C@@](C)(O)COC)nc21 | 13.3% (inactive)
CO[C@H]1C=CO[C@@]2(C)Oc3c(C)c(O)c4c(O)c(c5c(nc6cc(C)ccn65)c4c3C2=O)NC(=O)/C(C)=C\C=C/[C@H](C)[C@H](O)[C@@H](C)C(O)[C@@H](C)[C@H](OC(C)=O)[C@@H]1C (some centres not stated) | 2.45% (inactive)
Cc1c(N)cccc1Cn1ccc(OCCc2cccs2)cc1=O | 1.77% (inactive)
OC[C@H]1NC[C@@H](O)[C@@H](O)[C@@H]1O | 13.1% (inactive)
O=C(OC1C[C@H]2CC[C@@H](C1)[N+]21CCCC1)C(O)(c1ccccc1)c1ccccc1 (some centres not stated) | 13% (inactive)
CN[C@@H]1C(OC2[C@H](O[C@H]3[C@H](O)[C@@H](O)[C@H](N=C(N)N)[C@@H](O)[C@@H]3N=C(N)N)OC(C)[C@]2(O)CO)OC(CO)C(O)C1O (some centres not stated) | 3.82% (inactive)
CC1=C(/C=C/C(=C/C=C/C(C)=C/C(=O)O)c2ccc(C)cc2)C(C)(C)CCC1 | 20.2% (inactive)
COc1ccc(-c2noc(CC(=O)O)c2-c2ccc(OC)cc2)cc1 | 7.28% (inactive)
COc1ccc(CCN(C)CCc2ccc(OC)c(OC)c2)cc1OC | 7.34% (inactive) and -3.3% (inactive)
O=S(=O)(O)c1cc(I)c(O)c2ncccc12 | 9.1% (inactive) and 15.9% (inactive)
CCCCn1c(=O)c2[nH]c(C34CC5CC(CC3C5)C4)nc2n(CCCO)c1=O | 12% (inactive) and -13.1% (inactive)
CN1C/C=C/CCOc2cccc(c2)-c2ccnc(n2)Nc2cccc(c2)C1 | -90% (active)
COc1c(O)cccc1O | 9.75% (inactive)
Cc1ccc2ccc3ccc(C)nc3c2n1 | -94.5% (active)
CO[C@H]1C=CO[C@@]2(C)Oc3c(C)c(O)c4c(O)c(c(/C=N/N5CCN(C)CC5)c(O)c4c3C2=O)NC(=O)/C(C)=C\C=C/C(C)[C@H](O)[C@@H](C)[C@@H](O)[C@@H](C)[C@@H](OC(C)=O)[C@@H]1C (some centres not stated) | -14.4% (inactive) and 12.2% (inactive)
O=C1c2ccccc2CCC1CNCCc1ccc(O)cc1 (configuration not stated) | 9.23% (inactive)

Structure (SMILES) | activity change, negative = inhibition
Cn1cc(C2=C(c3ccc(Cl)cc3Cl)C(=O)NC2=O)c2ccccc21 | -12.4% (inactive) and -8.86% (inactive)
CC(C)OC(=O)[C@H](C)N[P@@](=O)(OC[C@H]1O[C@@H](n2ccc(=O)[nH]c2=O)[C@](C)(F)[C@@H]1O)Oc1ccccc1 | 5.02% (inactive) and 18.5% (inactive)
Nc1ncnc2c1ncn2C1O[C@H](COP(=O)(O)O)[C@@H](O)[C@H]1O (some centres not stated) | 13.1% (inactive)
O=C1[C@@H]2[C@H]3CC[C@H](C3)[C@@H]2C(=O)N1CCCCN1CCN(c2ncccn2)CC1 | 8.23% (inactive)
C=C1/C(=C\C=C2/CCC[C@]3(C)[C@@H]([C@H](C)CCCC(O)(C(F)(F)F)C(F)(F)F)CC[C@@H]23)C[C@@H](O)C[C@@H]1O | 7.67% (inactive)
C=C1/C(=C\C=C2/CCC[C@]3(C)[C@@H]([C@H](C)/C=C/[C@H](C)C(C)(C)O)CC[C@@H]23)C[C@@H](O)C[C@@H]1O | 13.5% (inactive)
COC1CCC(N(C(=O)C2CCC(C)CC2)c2cc(C3=CCCCC3)sc2C(=O)O)CC1 (configuration not stated) | 5.25% (inactive)
COC(=O)C[C@H]1C(C)(C)C(=O)[C@@H]2CC3=C4CC(=O)O[C@@H](c5ccoc5)[C@]4(C)CCC3[C@@]1(C)C2=O (some centres not stated) | -15.9% (inactive)
c1ccc(-c2[nH]ncc2-c2ccnc3ccccc23)nc1 | -65.8% (inactive) and -82.5% (active)
O=C(CCCN1CCC(O)(c2cccc(C(F)(F)F)c2)CC1)c1ccc(F)cc1 | 30.3% (inactive)
O=C(O)c1cc(=O)c2ccc(Cl)cc2[nH]1 | 9.46% (inactive) and -2.93% (inactive)
CC(C)C[C@H](N[C@@H](Cc1cncn1Cc1cc(Cl)cc(Cl)c1)C(=O)O)C(=O)O | 6.67% (inactive)
C=CC1CN2CCC1CC2[C@@H](O)c1ccnc2ccc(OC)cc12 (some centres not stated) | 21.1% (inactive)
CCN(CC)c1ccc(/C=N/NC(=O)c2ccc(O)cc2)cc1 | 29.5% (inactive) and 44.8% (inactive)
CCOC(=O)C(C)Oc1cccc2c(=O)n(CC(=O)Nc3ccc4c(c3)OCCO4)ccc12 (configuration not stated) | 14.7% (inactive)
CC(=O)O[C@@H]1C[C@H]2C(C)(C)C(=O)C=C[C@]2(C)[C@H]2CC[C@@]3(C)[C@H](c4ccoc4)OC(=O)[C@H]4O[C@]43[C@@]21C | 26.1% (inactive)
Cc1cc(Cn2cnc3c2C[C@@H](C(=O)O)N(C(=O)C(c2ccccc2)c2ccccc2)C3)ccc1N(C)C | 25.4% (inactive)
Nc1ccncc1N | -3.18% (inactive)
CCOC(=O)C1=CCCC[C@H]1S(=O)(=O)Nc1ccc(F)cc1Cl | 18.7% (inactive)
N#CCNC(=O)c1ccc(-c2ccnc(Nc3ccc(N4CCOCC4)cc3)n2)cc1 | -88.6% (active)
CCCCCCCCCCCCCCCC[N+](C)(C)CCN(Cc1ccc(OC)cc1)c1ncccn1 | -80.9% (active)

Structure (SMILES) | activity change, negative = inhibition
C[C@]12CCC3c4ccc(O)cc4CCC3C1CC[C@@H]2O (some centres not stated) | -87.4% (active)
COc1ccc2c(c1)OCC(Cc1ccc(OC)c(OC(C)=O)c1)C2=O (configuration not stated) | -72% (active)
CN1CC[C@@H](NC(=O)Nc2ccc(C#N)cc2)C[C@@H]1c1nc2ccccc2[nH]1 | 7.93% (inactive)
C[C@]12OC(C[C@]1(O)CO)n1c3ccccc3c3c4c(c5c6ccccc6n2c5c31)CNC4=O | -87.7% (active)
C[N+]1(C)[C@@H]2CC(OC(=O)[C@H](CO)c3ccccc3)C[C@H]1[C@@H]1O[C@@H]12 (some centres not stated) | 10.8% (inactive)
CC(=O)OC(C)(C)[C@@H]1Cc2cc3ccc(=O)oc3cc2O1 | -5.08% (inactive)
O=C1C(Cl)=C(NCCN2CCOCC2)C(=O)c2ncccc21 | -78.2% (active)
O=C1CC2(CCCC2)CC(=O)N1CCCCNCC1COc2ccccc2O1 (configuration not stated) | 21% (inactive) and 7.16% (inactive)
COc1ccc(Cc2nccc3cc(OC)c(OC)cc23)cc1OC | -2.52% (inactive) and -6.18% (inactive)
CC(=O)O[C@@H]1CC2C(C)(CC[C@H](O)C2(C)C)C2CC[C@]3(C)C(=CC(=O)O[C@H]3c3ccoc3)C21C (some centres not stated) | -5.23% (inactive)
C=C1C[C@]23C[C@@]1(O)CC[C@H]2[C@@]12C=C[C@H](O)[C@](C)(C(=O)O1)[C@H]2[C@@H]3C(=O)O | 1.78% (inactive)
CCCn1c(=O)c2[nH]cnc2n(-c2ccc(Cl)cc2)c1=O | 15.7% (inactive) and 11% (inactive)
CCC1(c2cnc[nH]2)Cc2ccccc2C1 | 52.1% (inactive)
CCCC1OC2CC3C4CCC5=CC(=O)C=CC5(C)C4C(O)CC3(C)C2(C(=O)CO)O1 (configuration not stated) | -4.58% (inactive)
CCOC(=O)C1=C(C)NC(C)=C(C(=O)OC)C1c1cccc([N+](=O)[O-])c1 (configuration not stated) | 3.95% (inactive) and 4.34% (inactive)
CC(=O)O[C@@]12CO[C@@H]1C[C@H](O)[C@@]1(C)C(=O)[C@H](O)C3=C(C)[C@@H](OC(=O)[C@H](O)[C@@H](NC(=O)OC(C)(C)C)c4ccccc4)C[C@@](O)([C@@H](OC(=O)c4ccccc4)C12)C3(C)C (some centres not stated) | -80.2% (active)
COc1ccc(C2CC(c3c(O)cc(C)oc3=O)=NCCS2)c(OC)c1 (configuration not stated) | 10.3% (inactive)
Nc1nccc2c1ncn2[C@@H]1O[C@H](CO)C(O)C1O (some centres not stated) | -4.71% (inactive)
O=C(Nc1c(-c2cccs2)nc2ccccn12)c1ccc(Cl)cc1 | 6.95% (inactive)
